# A selection: hits, their analogues and other compounds. The true share with any hit is near 7.3%.
# HCV inhibitor: inhibitors of hepatitis C virus infection; Huh7.5.1 HCVcc-Cre infection, luciferase reporter, 44 h; Potency, µM (top dose mostly 41.8 µM), most hits filed as inhibitors; actives 3.4% (n = 340,000); AID 651820; active = well fitted inhibition curve with a large enough effect; inconclusive = small, poorly fitted or top-dose-only effect, or another doubt; inactive = no such curve, though single readings can be large or run the other way
#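 Whole-lifecycle infectious HCVcc-Cre system; cells 1,000/well, compound then virus (~0.5 moi) added 4 h after plating, 44 h culture. Luciferase read 15 sec following 15 min substrate incubation, room temp.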
# FMDV inh: blocks foot and mouth disease virus. FMDV antiviral cell-based qHTS. Potency, µM (series often up to 57.9 µM), actives largely listed as inhibitors. actives 1.2% (n = 410,000). AID 1159524; calls by dose curve; tested in HEK293T cells; note: read-out not given here; nearly all actives have a fitted effect of over 45% in size
# HCMV inh: human cytomegalovirus inhibition. actives 4.5% (n = 410,000). AID 1259415. activity change, negative = inhibition, % at 57.5 µM. HFF cells, HCMV-luciferase reporter, 72 h; hits give low values; in the data active = activity change below about -60%; inconclusive = no clear call, values can overlap the other calls; inactive = above about -39%
#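 Screen run at 2 compound doses on HFFs infected with reporter HCMV, MOI 1 PFU/cell. Luciferase activity from cell lysates at 72 h post infection gave inhibition relative to buffer-only and Salinomycin wells.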
# VACV Venus inh: vaccinia inhibition (Venus reporter); Potency, µM (titrated, usually from 36.5 µM), usual class: inhibitors; Vaccinia virus Venus reporter expression, fluorescence; actives 0.46% (n = 330,000); AID 720580; calls by dose curve; tested in A549 cells; note: nearly all actives have a fitted effect of over 30% in size
# Vaccinia mCherry: vaccinia inhibition (mCherry reporter); Vaccinia virus mCherry reporter infection, fluorescence; Potency, µM (doses to about 36.5 µM), hits mostly inhibitors; actives 0.63% (n = 310,000); AID 720579; calls by dose curve; tested in A549 cells; note: nearly all actives have a fitted effect of over 35% in size
# Hits are given with their value; 0 = inactive; ? = inconclusive; - = no result given; + = active, no number.
SMILES,HCV inhibitor,FMDV inh,HCMV inh,VACV Venus inh,Vaccinia mCherry
COc1ccc(NC(=O)CSc2nc3c(sc4ccccc43)c(=O)n2CCCN2CCCC2)cc1,2.5µM,0,-,-,-
O=C(Nc1nc(-c2ccccn2)cs1)c1ccco1,?,0,0,?,2.51µM
COc1ccccc1NS(=O)(=O)c1cccc(NS(=O)(=O)c2ccc(Cl)c(C(=O)O)c2)c1,0,0,0,0,0
O=C(O)c1cnn(-c2ccccc2)c1-c1ccccc1,0,0,0,0,0
CC1(C(=O)NCc2ccccc2)Cc2c(-c3ccc4c(c3)OCO4)ccnc2O1 (centres undefined),-,0,-80.5,0,0
Cc1ccc(S(=O)(=O)N2CCCN(c3nc4cc(C)ccc4cc3C#N)CC2)cc1,22µM,-,0,0,0
CCCCc1c(C)nc2c(-c3ccc(Cl)cc3)c(C)[nH]n2c1=O,-,0,0,?,11µM
Cc1ccc(S(=O)(=O)N2CCC([C@@H](C#N)c3ccccc3)CC2)cc1,-,-,0,-,-
CCc1cc2c(=O)[nH]c(-c3ccccn3)nc2s1,?,?,-101,?,2.8µM
Cc1ccc(NC(=O)c2ccc3c(c2)CCN3S(C)(=O)=O)cc1,-,0,0,0,0
Cc1cc(C)n2c(=O)c3ccc(Cl)cc3nc2c1C#N,0,0,0,0,0
O=C(NCc1ccc2c(c1)OCO2)c1cc(-c2ccccn2)nc2ccccc12,10µM,0,0,0,0
O=c1c2ccccc2nc(N/N=C/c2c(O)ccc3ccccc23)n1O,0.89µM,0,-101,?,-
COc1cc2c(cc1NC(=O)CN(C)Cc1ccc(OC)c(OC)c1)oc1ccccc12,3.5µM,0,0,-,-
Cc1ccc(Sc2ccc(N3CCCC(C(=O)Nc4ccc(Br)cc4)C3)nn2)cc1 (centres undefined),-,0,0,0,0
Cc1cccc2c(=O)cc(CSc3ccccc3NC(=O)C(C)(C)C)[nH]c12,-,0,0,0,0
CCOC(=O)c1c(-c2ccccc2)oc2ccc(OCC)cc12,?,0,0,0,?
Cc1ccc(NC(=O)C2CCN(c3ncnc4c3nc3n4CCCCC3)CC2)nc1,13µM,?,-91,-,-
Cc1cc(NCCCn2ccnc2)n2nc(C)c(-c3ccccc3)c2n1,?,0,0,-,-
CCc1ccc(C(=O)Nc2cccc(-c3nc4cc(C(C)C)ccc4o3)c2)cc1,-,0,0,0,0
CCN(CC)C(=O)CSc1nc2c(sc(=S)n2-c2ccccc2)c(=O)n1-c1ccc(OC)cc1OC,?,0,-69,-,-
Cc1c(CC(=O)NCCCC(=O)O)c(=O)oc2cc3c(cc12)CCC(C)(C)O3,0,6.31µM,-86.2,0,0
CCOC(=O)[C@]12CCCC=C1N(Cc1ccc3c(c1)OCO3)C(=O)[C@H](CC(=O)N1CCN(C(=O)C3CC3)CC1)C2,-,?,0,0,0
CN1C(=O)N(CC(=O)N2CCN(S(=O)(=O)c3ccc4c(c3)CCC4)CC2)C(=O)C12CCCCC2,0,0,0,0,0
CCCCc1nnc(NC(=O)C2CCN(c3ncnc4sc(C)c(C)c34)CC2)s1,0,0,0,0,0
SMILES,HCV inhibitor,FMDV inh,HCMV inh,VACV Venus inh,Vaccinia mCherry
C#CCN(C[C@H]1[C@H](OC(=O)NCC2CCCCC2)[C@H](OC(=O)NCC2CCCCC2)C[C@@H](C(=O)OC)[C@H]1C(=O)OC)S(=O)(=O)c1ccc(C)cc1,-,0,0,?,0
CN(C)CCCN(C(=O)c1ccc(S(=O)(=O)N(C)C2CCCCC2)cc1)c1nc2ccc(F)cc2s1,0,0,0,0,0
CCN1/C(=C/c2ccc3cc(C)ccc3[n+]2CC)Sc2ccc3sccc3c21,3.5µM,35µM,-,0,0
Cc1cc(NCCCn2ccnc2)n2nc(C)c(-c3ccc(Cl)cc3)c2n1,10µM,0,0,-,-
NC(=S)N/N=C/c1ccccc1OC(=O)/C=C/c1ccccc1,0,0,-110.1,-,-
O=S1(=O)CCOC(CO)CN1Cc1ccc(Cl)c(Cl)c1 (centres undefined),0,0,0,0,0
COc1ccc(C(CCN2CCOCC2)c2c(OC)cc(OC)c3c(-c4ccccc4)cc(=O)oc23)cc1 (centres undefined),31.6µM,0,0,?,0
Cc1cc(C=O)c(C)n1-c1ccc(N2CCCCC2)c([N+](=O)[O-])c1,?,?,0,0,-
CCN(CC)CCCNc1nc(-c2ccccc2)nc2ccccc12,10µM,-,?,?,0
COC(=O)c1ccc(COc2ccccc2/C=N/NS(=O)(=O)c2ccccc2)cc1,10µM,0,-85.6,-,-
Cc1ccc(S(=O)(=O)Nc2cc(=O)[nH]c(SCc3ccccc3Cl)n2)cc1,?,?,-66,?,0
C=CS(=O)(=O)c1sc(Cl)c(N2CCOCC2)c1[N+](=O)[O-],?,25.1µM,-72.5,?,?
CCC(Sc1nc2cc3c(cc2c(=O)n1CCCCCC(=O)NCc1ccc2c(c1)OCO2)OCO3)C(=O)NCCCOC (centres undefined),-,0,0,0,0
COC(=O)CC1C(C)(C)C(O)C2CC3=C4C=C(OC)OC(c5ccoc5)[C@]4(C)CCC3[C@@]1(C)C2=O (some centres undefined),-,0,-,0,0
Clc1cccc(-n2ncc3c(N4CCN(Cc5ccccc5)CC4)ncnc32)c1,-,?,0,0,0
O=C(Cn1c(SCc2ccccc2F)nc2cccnc21)Nc1ccc(F)c(Cl)c1,-,0,0,0,0
COc1cccc(NC(=O)N2CCN3CCCCC3C2)c1 (centres undefined),-,0,0,0,0
Cc1ccc(C2C(=O)c3ccccc3C2=O)cc1,0,0,0,0,0
CCCCNc1c(-c2ccc(OC)c(SC3CCCCC3)c2)nc2cnccn12,?,0,-,?,?
Cc1oc(-c2ccccc2NS(C)(=O)=O)nc1CN(C)Cc1ccc(Cl)cc1,-,0,-,0,0
O=C(c1ccc(CS(=O)c2ccccc2Cl)o1)N1CCN(c2ccccc2F)CC1 (centres undefined),-,0,-67,0,0
Cc1ccc(S(=O)(=O)NCC(Nc2cccc(Cl)c2)c2ccccc2)cc1 (centres undefined),-,0,-103,?,?
CC1Cc2ccccc2N1S(=O)(=O)c1cccc(C(=O)NCc2ccncc2)c1 (centres undefined),?,0,-89,?,0
COc1cc(NC(=O)Cn2c(=O)n(C(C)C)c(=O)c3oc4ccccc4c32)cc(OC)c1,-,0,0,0,0
Cc1cccc(C)c1Nc1nnc(SCc2cn3cccc(C)c3n2)s1,0,0,-69.8,-,-
CCCCNC(=O)C1=CC(c2ccc3c(c2)OCO3)=NS(=O)(=O)N1C,-,0,0,0,0
CC(=O)N/C(=N/c1nc(C)cc(C)n1)Nc1cccc(C)c1C,0,0,0,0,0
CC(=O)Nc1sc2c(c1-c1nc3ccccc3s1)CN(C(C)C)CC2,-,0,-97,-,-
CCOc1cc(CNCCCN2CCOCC2)cc(Br)c1OCC(=O)Nc1cccc(C(F)(F)F)c1,?,0,0,-,-
